# Compound activity deposited in PubChem BioAssay by National Center for Advancing Translational Sciences (NCATS).
# B2AR arrestin: agonists driving beta-arrestin recruitment to human beta2-adrenergic receptor; P07550; beta-arrestin recruitment to beta2AR, cell-based reporter; Potency, µM (highest dose often 46.1 µM), without a hit: at the highest dose activation, usual class: activators; 0.02% of 330,000 active;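 further: potency means the concentration at half of the fitted maximal effect; 0% = DMSO controls and full agonism = EC100 isoproterenol or metaproterenol; nearly all actives have a fitted effect of over 65% in size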
# PTHR1 ag: agonists of human PTHR1 parathyroid hormone receptor. AID 743266. Potency, µM (titrated, usually from 115 µM), for the others: at the highest dose activation, actives largely listed as activators. 0.075% of 410,000 active. HEK293 GP2 PTHR1 cells, GloSensor cAMP luminescence, 1 h; further: potency means the concentration at half of the fitted maximal effect; nearly all actives have a fitted effect of over 55% in size
#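 HEK-293-derived GP2 cells expressing PTHR1 and a GloSensor cAMP reporter, 3,000/well, plated overnight, given luciferin plus IBMX (each 0.5 mM as added) for 1 h at 37 °C, then compound for 1 h at 37 °C. Luminescence was read after 15 min at room temperature.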
# DRD3 agonist: D3 dopamine receptor (human) agonism. P35462. D3R DiscoveRx beta-arrestin cells, luminescence, 90 min. max activation, %. 0.58% of 410,000 active. AID 652048; in the data active means max activation above about 30%; further: 0% is about no effect
# Target sequence (P35462 whole entry, looked up): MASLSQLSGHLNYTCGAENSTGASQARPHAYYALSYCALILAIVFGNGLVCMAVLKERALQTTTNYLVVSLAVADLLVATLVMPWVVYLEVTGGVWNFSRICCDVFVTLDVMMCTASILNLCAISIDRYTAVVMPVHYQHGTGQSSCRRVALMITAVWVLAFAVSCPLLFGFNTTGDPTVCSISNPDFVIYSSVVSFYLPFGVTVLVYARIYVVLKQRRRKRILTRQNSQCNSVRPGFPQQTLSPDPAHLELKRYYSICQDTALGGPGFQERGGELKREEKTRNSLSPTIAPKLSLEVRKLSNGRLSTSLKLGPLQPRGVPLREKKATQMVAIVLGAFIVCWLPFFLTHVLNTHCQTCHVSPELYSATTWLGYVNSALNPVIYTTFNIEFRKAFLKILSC
#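 Cells at 1500/well, incubated overnight, then treated with pinned compounds (dopamine as control) for 90 min at 37 degrees C. DiscoveRx reagent added for 30 - 60 minutes at room temperature; luminescence read.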
# BRCA1 expr up: BRCA1 expression activation. MCF7-BRCA1-FFLuc reporter, luminescence, 48 h; response scale: scaled: vehicle 0%, 10 µM genistein 100%. Potency, µM (doses to about 46.1 µM), without a hit: at the top dose activation, actives largely listed as activators. 1.1% of 380,000 active; further: potency means the concentration at half of the fitted maximal effect; nearly all actives have a fitted effect of over 80% in size
#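 First, MCF7-BRCA1-FFLuc cells (2000/well) attach for 2 h; next, compounds are pin-added and incubated 48 h at 37 °C; finally, luciferase reagent is added and luminescence read after 15 min.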
# RGS4 inhibitor: inhibitors of human regulator of G protein signaling 4 | P49798 | Transcreener GDP fluorescence polarization, RGS4-accelerated GTP hydrolysis | Potency, µM (doses to about 114 µM), for inactives: at the top dose activity change, negative = inhibition, actives largely listed as inhibitors | 0.039% of 390,000 active | AID 504845; further: potency means the concentration at half of the fitted maximal effect; on the % scale 0 is the no-effect control and ±100 the full control effect; nearly all actives have a fitted effect of over 75% in size
# Target sequence (P49798 whole entry, looked up): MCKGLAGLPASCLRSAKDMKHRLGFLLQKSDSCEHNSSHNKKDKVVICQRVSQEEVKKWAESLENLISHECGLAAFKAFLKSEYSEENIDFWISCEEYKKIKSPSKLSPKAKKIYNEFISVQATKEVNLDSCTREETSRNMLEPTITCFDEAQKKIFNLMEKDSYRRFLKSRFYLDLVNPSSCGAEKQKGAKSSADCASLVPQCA
#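 MLSMR compounds (23 nl, pin-transferred) preincubated 10 min at room temperature with a 500nM (2x) first reagent, then RGS4 at 900nM (2x) plus Transcreener GDP mix added; fluorescence polarization (620/688 nm) read before and after 90 min at 30 °C.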
# D3 antag: D3 dopamine receptor (human) antagonism; AID 652054; max response, negative = inhibition, %; 2.5% of 360,000 active; D3R cells, DiscoveRx beta-arrestin luminescence, antagonist mode; active compounds read low; in the data active means max response below about -50%; inconclusive means no clear call, values can overlap the other calls; further: on the % scale 0 is the no-effect control and ±100 the full control effect
#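 Cells plated overnight at 1500 cells/well, then exposed to library compounds with dopamine controls for 90 minutes at 37 degrees C. DiscoveRx reagent added for 30–60 minutes at room temperature; luminescence read, quantitative HTS format.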
# * = called active by the depositor; i = inactive; ? = inconclusive; nt = no result shown; [ ] = dose if it differs, or a comment. An excerpt weighted towards active compounds, which were near 3.7% of everything screened. Unless noted, the call rests on the fitted dose curve; in most records, active means well fitted curve in the direction sought with a large enough effect; inconclusive means small, poorly fitted or top-dose-only effect, or another doubt; inactive means no such curve, though single readings can be large; an effect the other way counts as inactive or inconclusive.
SMILES,B2AR arrestin,PTHR1 ag,DRD3 agonist,BRCA1 expr up,RGS4 inhibitor,D3 antag
O=c1[nH][nH]c(C(F)(F)F)c1C=Nc1ccc(Cl)cc1,0%,-64%,-15,5%,11%,-22
Cc1cc(OCCN2CCCC2)ccc1[N+](=O)[O-],0%,i,-23,-6%,-27%,-63*
CC(OC(=O)c1ccc([N+](=O)[O-])o1)C(=O)Nc1nc(-c2ccc(F)c(F)c2)cs1 (stereo unspecified),-1%,-54%,-3,13µM*,-38%,-24
CCCOc1ccc(F)cc1-c1cc(C(=O)NC2CCCCC2)[nH]n1,nt,-26%,-19,13%,nt,-102*
COc1ccc(OCCN2CCN(C(=O)c3ccc(OC(F)F)c(OC)c3)CC2)cc1,0%,-27%,123*,-30%,5%,14
Cn1c(-n2cccc2)c(-c2c(-c3ccc(F)cc3)[nH]c3c2c(=O)n(C)c(=O)n3C)c(=O)n(C)c1=O,nt,?,-24,nt,5%,nt
O=C(CSc1nnc(CNC(=O)c2ccccc2)o1)NCCc1ccccc1,0%,-10%,-19,-7%,11%,-68*
COc1ccc(Cl)cc1C(=O)OCC(=O)NC1CCCC(C)C1C (stereo unspecified),0%,-10%,2,-5%,-15%,0
COc1ccc(-n2c(C)c(C(C)=O)c3cc(OC(=O)c4ccc(C)cc4)ccc32)cc1,nt,-4%,-17,nt,1%,nt
CC1CCN(CC(=O)NNC(=O)c2cccc(Br)c2)CC1,0%,i,-34,6%,3%,-50*
CC1CCN(S(=O)(=O)c2ccc3c(c2)N(CC(=O)NCCCN2CCCC(C)C2)C(=O)CO3)CC1 (stereo unspecified),0%,-24%,-18,-3%,-12%,-89*
Cc1cccc(OCC(=O)N2CCN(C(=O)c3ccco3)CC2)c1,-1%,-8%,2,22%,16%[11.4 µM],-4
CCOC(=O)c1ccc(NC(=O)c2nc[nH]c2C(=O)NC)cc1,0%,-25%,49*,0%,6%,24
Cc1cc(NC(=O)c2ccc3sc([C@@H]4O[C@H](CO)[C@H](O)[C@H](O)[C@H]4O)nc3c2)no1,nt,0%,-12,11%,nt,0
COc1ccc(C(CNC(=O)c2cc3ccccc3o2)N2CCCCC2)cc1 (stereo unspecified),0%,-23%,-18,-48%,-4%,-74*
COc1cc(CC(=O)OCC(=O)Nc2sccc2C(N)=O)cc(OC)c1OC,-1%,-28%,32*,-10%,-7%,51
COc1ccc(NC(=O)c2cnc3sccn3c2=O)cc1,0%,i,5,0%,-13%,-52*
Cc1oc(C(C)(C)C)cc1C(=O)NC1CCN(Cc2ccccc2)CC1,-1%,-21%,-41,-21%,7%,-80*
O=[N+]([O-])c1ccc2oc(/C=C/c3ccc(O)cc3)nc2c1,nt,-10%,5,10µM*,nt,-2
O=C(CSc1c2c(nc3ccc(Cl)cc13)CCCC2)N1CCCCC1,nt,i,-10,nt,-22%,nt
O=C(CSc1nnc(-c2ccccc2F)n1C1CC1)NC(=O)c1cccc([N+](=O)[O-])c1,0%,-9%,-54,-11%,-26%,-57*
C=C(C)[C@@H]1CCC2(C(=O)O)CC[C@]3(C)[C@H](CC[C@@H]4[C@@]5(C)CCC(=O)C(C)(C)[C@@H]5CC[C@]43C)[C@@H]12 (stereo partly specified),-2%,i,9,-10%,-9%,1
O=c1oc2ccccc2cc1-c1nc(-c2cccs2)no1,nt,-34%,-2,nt,-16%,nt
Cc1ccc(SCCN2CCC(C)CCC2=O)cc1 (stereo unspecified),0%,-29%,-3,8.9µM*,-2%,14
O=C(NOCc1ccccc1)OCc1ccccc1,nt,-16%,-26,11µM*,-18%,-3
SMILES,B2AR arrestin,PTHR1 ag,DRD3 agonist,BRCA1 expr up,RGS4 inhibitor,D3 antag
CCOc1nc(C)ccc1-c1noc(-c2ccccc2OC)n1,0%,-25%,-2,27%,-24%,8
O=C(NC(c1ccc(-c2ccccc2)cc1)c1cnccn1)C1CCN(Cc2ccc(Oc3ccccc3)cc2)CC1 (stereo unspecified),nt,11%,-20,-63%,nt,-54*
O=C(Nc1ccnn1C1CCN(C(=O)c2cnsn2)CC1)c1cccc(F)c1,0%,-15%,-4,-9%,20%,-9
C[C@H]1COC(=O)[C@@H](Cc2ccc(F)cc2)C/C=C\C[C@H](CC(=O)NCCO)C(=O)N1,-1%,i,9,-12%,17%,3
C[C@H](N)C(=O)O,nt,nt,nt,nt,i,nt
CCN(CC)S(=O)(=O)c1ccc(-c2nnc(SCC(=O)N3CCOCC3)o2)cc1,-1%,i,-7,26%,-4%,-63*
CCOc1ccc(NC(=O)C2CC3CCC2C3)cc1 (stereo unspecified),nt,i,-7,?,9%,-1
CCOc1ccccc1NC(=O)CCCc1ccc(OC)c(C)c1,0%,-19%,0,-10%,-27%,13
COc1ccc(CCNS(=O)(=O)CCNC(=O)c2ccccc2)cc1,-1%,i,4,-24%,-6%,22
Clc1ccc(C(c2ccccc2)N2CCN(c3ccccn3)CC2)cc1 (stereo unspecified),0%,-1%,-6,-7%,3%,13
O=C(NNc1c2ccccc2nc2ccccc12)c1ccc(O)cc1,-1%,-14%,-7,57%,4%[11.4 µM],-64*
Cc1ccc(OCC(O)CN2CCc3ccccc3C2)c(C)c1 (stereo unspecified),0%,i,-19,-26%,14%,-104*
CC(C)CN(C[C@@H](OP(=O)(O)O)[C@H](Cc1ccccc1)NC(=O)O[C@H]1CCOC1)S(=O)(=O)c1ccc(N)cc1,nt,nt,-1,nt,nt,nt
COc1cc2c(cc1OC)CN(Cc1cc(=O)oc3cc(C)c(C)cc13)CC2,0%,i,42*,-24%,-27%,5
OC[C@H]1OC([S-])[C@H](O)[C@@H](O)[C@@H]1O.[Au+] (stereo partly specified),nt,nt,4,nt,nt,nt
COc1cc2sc3ccc(-c4ccc(CN5CCOCC5)cc4)cc3c(=O)c2cc1OC,?,-47%,118*,58%,-40%,181
O=[N+]([O-])c1ccccc1OCCN1CCCC1,0%,-25%,-13,-8%,-12%,-61*
O=C1Nc2c(Br)cccc2C1=O,-1%,i,-40,-17%,-18%,-94*
Cc1ccc(CNC(=O)CCCCCn2c(=O)[nH]c3ccccc3c2=O)cc1,nt,-12%,-3,nt,-14%,nt
O=c1[nH]c(-c2ccccc2)c(-c2ccccc2)o1,1%,i,-2,3%,6%,-18
Cc1ccccc1-n1c(SCC(=O)Nc2ccc(Cl)cc2F)nnc1-c1cc2occc2n1C,nt,i,10,nt,1%,nt
